# Compound activity deposited in PubChem BioAssay by National Center for Advancing Translational Sciences (NCATS).
# TrxR1 substrate = qHTS Assay for Substrates of Mammalian Selenoprotein Thioredoxin Reductase 1 (TrxR1): qHTS. AID 588456, 2011. Thioredoxin reductase 1, cytoplasmic (Rattus norvegicus), O89049. Potency, µM (top dose mostly 114 µM), for the others: at the top dose activity change, negative = substrate turnover. actives 0.01% (n = 390,000). purified TrxR1 substrate turnover, NADPH consumption readout; also: potency is read from the fitted curve at half-maximal effect; nearly all actives have a fitted effect of over 50% in size
#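 Rat TrxR1, dispensed at 90 nM, was prereduced with 400 uM NADPH (final) for 5 min at ~22 deg C, then incubated with compound 15 min before 400 uM selenite. A first-read NADPH fluorescence drop versus no-compound background flagged substrates.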
# GALK inh = qHTS Assay for Inhibitors of Human Galactokinase (GALK); P51570; Purified GALK, Kinase-Glo residual ATP luminescence; Potency, µM (doses to about 57.5 µM), for the others: at the top dose activity change, negative = inhibition, actives largely listed as inhibitors; actives 0.007% (n = 270,000); also: potency is read from the fitted curve at half-maximal effect
# Target sequence (P51570 whole entry, looked up): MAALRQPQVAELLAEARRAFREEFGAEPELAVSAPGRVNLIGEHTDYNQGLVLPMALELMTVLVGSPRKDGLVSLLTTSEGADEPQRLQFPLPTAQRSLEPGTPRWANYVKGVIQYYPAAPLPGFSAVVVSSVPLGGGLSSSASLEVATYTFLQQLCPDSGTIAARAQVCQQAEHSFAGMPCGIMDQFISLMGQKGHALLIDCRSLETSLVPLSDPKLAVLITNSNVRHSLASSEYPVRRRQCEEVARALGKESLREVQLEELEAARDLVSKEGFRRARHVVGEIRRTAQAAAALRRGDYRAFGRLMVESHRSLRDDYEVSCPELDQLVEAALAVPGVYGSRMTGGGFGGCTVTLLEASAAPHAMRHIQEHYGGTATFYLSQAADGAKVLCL
#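 Quantitative HTS: GALK 5 nM, ATP 35 uM, galactose 100 uM, 1 h room temperature, then luciferase-based ATP detection.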
# Integrin act MD = qHTS for Activators of Integrin-Mediated Alleviation for Muscular Dystrophy | alpha7betagal myoblasts, beta-gal FDG fluorescence, 48 h | Potency, µM (top dose mostly 38.3 µM), for inactives: at the top dose activation, most hits filed as activators | actives 0.064% (n = 350,000);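 also: potency is read from the fitted curve at half-maximal effect; 100% = response of the positive control SU9516; nearly all actives have a fitted effect of over 60% in size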
#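 alpha7betagal+/- myoblasts (passage 13, 250/well) treated 48 h at 37C with compounds at 1:260 dilution of DMSO stock. Lysed, then beta-galactosidase activity read as FDG fluorescence (ex 480/em 540) after 30 min, with pre-read for autofluorescence.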
# PI4K2A inh = qHTS for small molecular inhibitors of PI4K2A. activity change, negative = inhibition, % at 76.9 µM. Phosphatidylinositol 4-kinase type 2-alpha (Homo sapiens), Q9BTU6. purified PI4K2A, ADP-Glo luminescence, 1 h; stronger effect = lower value. AID 1346378, 2018. actives 0.13% (n = 420,000); in the data active = activity change below about -50%; inconclusive = mostly about -30% to -49%;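 also: -100% = wells without enzyme as full effect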
#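 Compounds are screened against recombinant PI4K2A using PI as substrate and ATP, the latter dispensed at 300 microM. Reactions run one hour at ambient temperature before ADP-Glo detection; full inhibition defined by wells lacking enzyme.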
# rTrxR1 inhibitor = qHTS Assay for Inhibitors of Mammalian Selenoprotein Thioredoxin Reductase 1 (TrxR1): qHTS. recombinant rTrxR1, NADPH fluorescence consumption, selenite substrate. actives 1% (n = 390,000). Potency, µM (doses to about 114 µM), for the others: top-dose activity change, negative = inhibition, usual class: inhibitors. AID 588453, 2011. Thioredoxin reductase 1, cytoplasmic (Rattus norvegicus), O89049; also: potency is read from the fitted curve at half-maximal effect; nearly all actives have a fitted effect of over 65% in size
#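 Rat TrxR1 (90 nM in the dispensed reagent) was pre-reduced with 400 uM NADPH for 5 min at room temperature, then incubated with compound for 15 min. After 400 uM selenite was added, NADPH fluorescence (Ex 340/Em 450 nm) was followed for 8 min.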
# LDHA inh = qHTS assay for inhibitors of human lactate dehydrogenase; L-lactate dehydrogenase A chain (Homo sapiens), P00338; purified LDHA, NADH/diaphorase-resazurin fluorescence; stronger effect = lower value; activity change, % (values are at about 110 or 230 µM); actives 0.15% (n = 480,000); in the data active = activity change below about -30%; inconclusive = mostly about -25% to -30%;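 also: plate controls were DMSO wells for no effect and wells without enzyme for full effect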
#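 Remaining NADH was detected by diaphorase (0.133 mg/mL) converting 37 µM resazurin to fluorescent resorufin, read at 0 and 20 minutes. The preceding 5-minute room-temperature reaction used 2 nM LDHA, 0.2 mM sodium pyruvate and 0.06 mM NADH at pH 7.4.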
# Numbers without * were called inactive; u = inconclusive; x = not tested or not shown; [ ] = dose if it differs, or a comment. Sampled rows, rich in hits. Any-hit rate of the full collection: about 1.1%. Unless noted, calls follow the shape of the dose curve; as a rule, active = well fitted curve in the direction sought with a large enough effect; inconclusive = small, poorly fitted or top-dose-only effect, or another doubt; inactive = no such curve, though single readings can be large; an effect the other way counts as inactive or inconclusive. Unless noted, % is scaled to controls: 0 for no effect and ±100 for the full control effect.
SMILES,TrxR1 substrate,GALK inh,Integrin act MD,PI4K2A inh,rTrxR1 inhibitor,LDHA inh
COC(=O)c1cc(C)nc2c1C(=O)C(=O)C=C2N1CCOCC1,35µM*,7.1µM*,-66%,-83*,-13%,6
COc1ccc(-c2ccc3[nH]c4c(c3c2)CCN2C(=O)[C@@H]([C@H](C)O)[C@@H](N(C)C(=O)Nc3ccc(F)cc3)C[C@@H]42)cc1,x,x,-62%,2,x,-31*
Cn1nc(-c2ccc(N3CCOCC3)c(NC(=O)COc3ccccc3)c2)c2ccccc2c1=O,x,x,x,x,x,-3
O=c1[nH]c2ccccc2nc1/C=C(\O)c1cccs1,-2%[57.1 µM],5%,5%,1,4%[57.1 µM],-9
Cc1cc(Nc2cccc(F)c2)nc(-c2ccccc2)n1,x,x,x,x,x,3
O=C(CSc1nc2cc(Cl)ccc2s1)N1c2ccccc2Sc2ccc(C(F)(F)F)cc21,x,x,x,x,x,10
Cc1cc(O)c2c(CN3CCN(CCO)CC3)cc(=O)oc2c1,x,x,x,x,x,5
Cc1ccc2c(c1)C(N1CCCC1=O)CC(c1ccco1)N2 (stereo unspecified),55%[57.1 µM],23%,-22%,-62*,-44%,2
CCn1c(=O)c(C(=O)Nn2c(C)nc3ccccc3c2=O)c(O)c2ccccc21,0%,-1%,4%,-6,-10%,u
O=S1(=O)C=C(Sc2nc3ccccc3o2)c2ccccc21,x,x,x,x,x,3
CC(Sc1ccsc1[N+](=O)[O-])C(=O)NCc1ccco1 (stereo unspecified),-6%,8%,-18%,-6,20µM*,1
CCN(c1ccccc1)S(=O)(=O)c1ccc(OC)c(NC(=O)CNC)c1,10%[57.1 µM],-2%,5%,2,15%[57.1 µM],-21
CN(C)CCNC(C(=O)Nc1cccc(C(F)(F)F)c1)c1ccccc1 (stereo unspecified),4%[57.1 µM],1%,-19%,14,8%,-37*
COc1cc(/C=C(\C#N)C(=O)Nc2ccccn2)ccc1O,-11%[57.1 µM],0%,-9%,6,u,8
CCCCCCCCCNC(=O)c1nccnc1N,x,x,x,x,x,6
Cc1ccc2oc(C(=O)N(C)Cc3ccc(C)o3)c(C)c2c1,-5%,0%,-42%,-3,7.1µM*,-1
CCOc1cccc(C(=O)NC(=S)Nc2ccc(N3CCN(CC)CC3)cc2)c1,-10%[57.1 µM],-1%,-22%,-1,-51%,-3
COc1ccc(/C=C(\NC(=O)c2ccc(C)cc2)C(=O)Nc2ccc(C(=O)O)cc2)cc1,8%[57.1 µM],0%,11µM*,-2,7%[57.1 µM],-3
Cn1nc(C(=O)N2CCN(c3ccccc3)CC2)c2ccccc2c1=O,x,x,x,x,x,-3
COC(=O)C1=C(C(=O)OC)SC(=C(Cl)C(=S)Oc2ccccc2)S1,x,x,x,x,x,12
COc1ccc(OC)c(NC(=O)c2c(NCc3cccs3)sc3c2CCCC3)c1,-5%,x,x,-10,45µM*,10
CCOc1ccccc1NC(=O)C(C)Sc1nc(-c2ccccc2)c(C#N)c(=O)[nH]1 (stereo unspecified),-2%,x,x,-4,16%,-1
COC(=O)Cc1c(C)c2ccc(O)cc2oc1=O,x,x,x,x,x,-30*
CN(Cc1ccc2c(c1)OCO2)C(=O)c1nn(-c2ccccc2)c(=O)c2ccccc12,x,x,x,x,x,-35*
NS(=O)(=O)c1ccc(N/N=C/c2ccc(Cl)cc2Cl)c([N+](=O)[O-])c1,x,x,x,x,x,-2
SMILES,TrxR1 substrate,GALK inh,Integrin act MD,PI4K2A inh,rTrxR1 inhibitor,LDHA inh
CCOc1ccccc1C(c1c(O)nc(SC)[nH]c1=O)c1c(O)nc(SC)[nH]c1=O,1%,x,-22%,0,u,-2
COC(=O)c1ccc(-n2c(CCC(=O)O)ccc2-c2ccc(C)cc2)cc1,5%,4%,-33%,4,45µM*,-6
CCC(=O)NC(=S)Nc1c(C)cc(Br)cc1C,3%,-2%,22%,-2,28µM*,-7
CC(C)(C)c1ccc(-c2nc(SCC(=O)Nc3ccc(Cl)cc3)[nH]c(=O)c2C#N)cc1,3%,x,x,1,15%,-31*
CC(C)c1ccc(NS(=O)(=O)c2c[nH]c3ccc([N+](=O)[O-])cc23)cc1,x,x,x,x,x,0
Cc1cc(C)c2nc(N3CCCN(C(=O)c4ccco4)CC3)c(C#N)cc2c1,23%,2%,-28%,-6,10µM*,0
COc1ccc(NC(=O)CSc2ccc(-c3ccco3)nn2)cc1,-9%,4%,-2%,-7,50µM*,2
CCN(CC)c1ccc2nc3c4ccccc4c(=O)cc-3oc2c1,-6%,11%,5%,-2,4%,-1
COc1ccc(C(C#N)N2N=C(C)CC2(C)C)cc1OC (stereo unspecified),0%,1%,7%,-6,40µM*,3
COc1ccc(N/C=C/C(=O)c2ccc(C)c(C)c2)cc1Cl,x,x,x,x,x,5
CN1CCN(C2=C(Cl)C(=O)N(c3ccc(Cl)c(Cl)c3)C2=O)CC1,4%[57.1 µM],-4%,-49%,-5,16µM*,-6
COCCNc1oc(COc2ccc(-c3ccccc3)cc2)nc1C#N,x,x,x,x,x,7
CCOC(=O)CCS(=O)(=O)c1nc(-c2ccccc2)cc(C(F)(F)F)n1,6%,1%,-47%,11,16µM*,0
O=C(CN1CCCN(S(=O)(=O)c2ccc(Br)s2)CC1)Nc1ccc(Cl)cc1,-7%,-1%,-50%,6,-29%,-6
COc1ccc(OC(=O)CN2C(=O)C3C4CCC(C4)C3C2=O)cc1 (stereo unspecified),5%,1%,-5%,1,10%,-8
CC1CC(C)C[N+](=C2C=C(N3CCCC3)CC(C)(C)C2)C1 (stereo unspecified),-21%,-1%,u,-3,-17%,-99*
COc1cc(OC)nc(-n2ncc(Br)c(Br)c2=O)n1,6%,x,u,-7,3.5µM*,0
O=C1C=CC(=O)c2c(O)c(CO)c(CO)c(O)c21,-2%,x,-17%,-53*,u,19
Cn1nc(C(=O)Nc2ccc(F)cc2F)c2ccccc2c1=O,x,x,x,x,x,11
COc1ccc(CN2CCN(CCSc3ccc(C)cc3)CC2)c(OC)c1OC,6%,4%,-39%,2,35%,-37*
